High-throughput results from PubChem BioAssay.
An excerpt weighted towards active compounds, which were near 19% of everything screened.
DT40 TDP1 CPT: DT40-hTDP1 cell growth loss with CPT. actives 12% (n = 420,000). Potency, µM (titrated, usually from 46.2 µM), without a hit: at the highest dose activity change, negative = growth inhibition, hits mostly inhibitors. chicken DT40 Tdp1-/-;hTDP1 cells + 20 nM CPT, ATP luminescence, 48 h; also: potency is read from the fitted curve at half-maximal effect; nearly all actives have a fitted effect of over 55% in size
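Cell growth measured by CellTiter-Glo luminescence after a minimum 48 h, 37 C compound exposure with 20 nM CPT in Tdp1-knockout DT40 cells stably expressing hTDP1, seeded 400/well; qHTS titration format.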
DT40 TDP1 no CPT: qHTS for Inhibitors of human tyrosyl-DNA phosphodiesterase 1 (TDP1): qHTS in cells in absence of CPT; actives 15% (n = 420,000); AID 686978, 2013; Potency, µM (highest dose often 46.2 µM), inactives show at the top dose activity change, negative = growth inhibition, hits mostly inhibitors; DT40 Tdp1-/- hTDP1 cells, no CPT, ATP luminescence, 48 h; also: potency is read from the fitted curve at half-maximal effect; nearly all actives have a fitted effect of over 55% in size
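Chicken DT40 Tdp1-/- cells complemented with human TDP1, screened without camptothecin (DMSO vehicle only), 400 cells/well. Compounds pin-transferred, cells incubated at 37 °C for at least 48 hr. Growth read as ATP-dependent luminescence (CellTiter-Glo, 30 min at RT).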
HT1080NT lethal: kills 2HG-producing HT-1080-NT fibrosarcoma cells; AID 686970; Potency, µM (series often up to 46.1 µM), for inactives: at the top dose activity, negative = less viability, actives largely listed as cytotoxic; actives 1.6% (n = 360,000); HT-1080-NT fibrosarcoma viability, CellTiter-Glo ATP luminescence, 48 h;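 also: NT is the 2HG producing partner of a matched IDH1 knockdown line; potency is read from the fitted curve at half-maximal effect; 0% = DMSO-treated cells and -100% = media-only wells without cells; nearly all actives have a fitted effect of over 55% in size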
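750 cells/well, RPMI + 5% FBS; 2 h settle, compound pin-transfer, 48 h at 37 degrees C. CellTiter-Glo 10 min RT, luminescence. Normalized to DMSO and media-only wells.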
ELG1 DNA repair: ELG1-dependent DNA repair inhibition; HEK293T ELG1-luciferase reporter, luminescence, 16 h; DNA damage induced by 5-fluorouridine; Potency, µM (highest dose often 46.1 µM), for inactives: at the highest dose activity change, negative = inhibition, usual class: inhibitors; actives 2.3% (n = 330,000); AID 504467; also: potency is read from the fitted curve at half-maximal effect; nearly all actives have a fitted effect of over 55% in size
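5-Fluorouridine DNA damage + compound/DMSO, 2,000 cells/well, 16 h, 37 °C/5% CO2. ONE-Glo, 30 min RT, luminescence. Readout = decrease in reporter signal.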
IL-1B inflam inh: blocks inflammasome-driven IL-1 beta release; THP-1 LPS/ATP IL-1B secretion, AlphaLISA, 16 h; stronger effect = lower value; activity change, % at 57.5 µM; actives 4.7% (n = 360,000); AID 743279; in the data active = activity change below about -50%; inconclusive = mostly about -30% to -49%
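THP-1 cells pretreated 1 hr with compounds (up to 57.5 uM final), then stimulated with LPS (250 ng/mL final) plus ATP (1.25 mM final); secreted IL-1B measured by AlphaLISA after 16 hr, decreased signal indicating inhibition.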
HT1080 IDH1KD tx: HT-1080 IDH1 knockdown cell toxicity (counter line); HT-1080 IDH1 knockdown viability, ATP luminescence, 48 h; Potency, µM (highest dose often 46.1 µM), without a hit: top-dose activity, negative = toxicity, actives largely listed as cytotoxic; actives 2% (n = 360,000); AID 686971;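 also: potency is read from the fitted curve at half-maximal effect; 0% = DMSO wells and -100% = cell-free medium wells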
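In this qHTS, HT-1080 cells depleted of IDH1 are exposed for 48 h at 37 °C to compound titrations. Toxicity is scored from CellTiter-Glo luminescence, with DMSO as full viability and medium alone as none.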
ELG1 FLuc counter: luciferase inhibition in cell-free luciferin readout for ELG1 hits; shares compounds with ELG1 DNA repair; actives 3% (n = 350); AID 624247; cell-free firefly luciferase luminescence counter-screen, ViewLux; Potency, µM (titrated, usually from 46.1 µM), without a hit: at the highest dose activity change, negative = inhibition, hits mostly inhibitors; also: potency is read from the fitted curve at half-maximal effect
ELG1 Luc conf: confirmation of human ELG1-dependent DNA repair inhibitors | AID 624248 | shares compounds with ELG1 DNA repair | actives 68% (n = 670) | Potency, µM (doses to about 46.1 µM), inactives show at the highest dose activity change, negative = inhibition, most hits filed as inhibitors | HEK293T ELG1-luciferase levels, luminescence; cells co-treated with 5-fluorouridine; also: potency is read from the fitted curve at half-maximal effect; nearly all actives have a fitted effect of over 55% in size
Target sequence (Q96QE3 whole entry, looked up): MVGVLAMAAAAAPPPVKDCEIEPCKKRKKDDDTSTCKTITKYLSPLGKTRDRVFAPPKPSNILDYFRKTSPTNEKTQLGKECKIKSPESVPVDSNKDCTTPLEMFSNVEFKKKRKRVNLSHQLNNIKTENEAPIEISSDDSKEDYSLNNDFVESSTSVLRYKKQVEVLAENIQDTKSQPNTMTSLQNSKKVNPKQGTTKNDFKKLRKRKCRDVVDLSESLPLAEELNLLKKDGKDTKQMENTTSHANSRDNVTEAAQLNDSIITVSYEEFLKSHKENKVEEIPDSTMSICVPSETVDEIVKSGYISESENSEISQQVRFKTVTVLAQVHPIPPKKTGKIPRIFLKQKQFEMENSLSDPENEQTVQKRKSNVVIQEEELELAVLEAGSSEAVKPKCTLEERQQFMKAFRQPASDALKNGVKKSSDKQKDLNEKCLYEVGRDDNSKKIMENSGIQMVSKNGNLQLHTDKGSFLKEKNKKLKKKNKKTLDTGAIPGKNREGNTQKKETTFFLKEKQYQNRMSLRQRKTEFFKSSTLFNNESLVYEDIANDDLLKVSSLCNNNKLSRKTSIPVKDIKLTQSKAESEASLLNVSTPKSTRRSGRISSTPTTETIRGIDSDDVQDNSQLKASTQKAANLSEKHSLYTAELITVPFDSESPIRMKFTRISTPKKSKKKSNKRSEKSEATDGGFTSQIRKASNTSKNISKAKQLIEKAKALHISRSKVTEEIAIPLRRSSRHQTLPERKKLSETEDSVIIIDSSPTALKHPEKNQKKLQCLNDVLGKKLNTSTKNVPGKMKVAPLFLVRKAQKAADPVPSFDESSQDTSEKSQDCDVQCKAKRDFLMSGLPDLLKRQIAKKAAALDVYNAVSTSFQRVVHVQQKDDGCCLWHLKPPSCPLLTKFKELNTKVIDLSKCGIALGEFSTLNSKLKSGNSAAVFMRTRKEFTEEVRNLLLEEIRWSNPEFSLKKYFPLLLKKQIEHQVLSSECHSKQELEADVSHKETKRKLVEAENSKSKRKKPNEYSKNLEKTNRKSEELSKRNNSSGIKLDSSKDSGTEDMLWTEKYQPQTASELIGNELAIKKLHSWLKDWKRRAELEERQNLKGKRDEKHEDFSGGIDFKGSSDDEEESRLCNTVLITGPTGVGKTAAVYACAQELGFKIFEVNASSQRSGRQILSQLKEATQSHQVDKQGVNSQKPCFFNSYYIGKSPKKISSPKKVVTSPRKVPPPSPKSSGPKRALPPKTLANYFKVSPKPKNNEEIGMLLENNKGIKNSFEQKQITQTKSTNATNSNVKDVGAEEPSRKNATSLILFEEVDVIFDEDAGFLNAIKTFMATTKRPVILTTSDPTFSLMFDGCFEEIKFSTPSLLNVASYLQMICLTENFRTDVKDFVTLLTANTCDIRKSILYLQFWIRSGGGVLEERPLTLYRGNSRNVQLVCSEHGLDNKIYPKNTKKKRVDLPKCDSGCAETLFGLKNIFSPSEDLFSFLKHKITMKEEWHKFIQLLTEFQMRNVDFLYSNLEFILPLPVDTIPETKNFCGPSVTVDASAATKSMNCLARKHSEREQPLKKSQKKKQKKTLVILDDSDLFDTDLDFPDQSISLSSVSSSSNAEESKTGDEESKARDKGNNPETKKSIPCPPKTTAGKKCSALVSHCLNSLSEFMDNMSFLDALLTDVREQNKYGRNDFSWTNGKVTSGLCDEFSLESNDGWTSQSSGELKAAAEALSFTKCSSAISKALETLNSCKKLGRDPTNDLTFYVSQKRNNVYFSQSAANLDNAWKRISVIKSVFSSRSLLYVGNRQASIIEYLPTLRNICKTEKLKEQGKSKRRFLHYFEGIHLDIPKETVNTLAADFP
ELG1 MMS Luc: confirmation of human ELG1 repair inhibitors, MMS stimulated. actives 53% (n = 670). Potency, µM (top dose mostly 46.1 µM), without a hit: top-dose activity change, negative = inhibition, usual class: inhibitors. HEK293T luciferase-tagged ELG1 level, MMS stimulated. shares compounds with ELG1 DNA repair. AID 624249; also: potency is read from the fitted curve at half-maximal effect; nearly all actives have a fitted effect of over 60% in size
ELG1 5FU viab: confirmation of ELG1 repair inhibitors: viability with 5FU; 670 tested, under 10 active; cell viability with 5-FU, ELG1-dependent repair; Potency, µM (top dose mostly 46.1 µM), without a hit: at the top dose activity change, negative = viability loss, hits mostly cytotoxic; shares compounds with ELG1 DNA repair;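 also: ELG1-luc HEK293T cells cotreated with 5-fluorouridine at 10 µM final; potency is read from the fitted curve at half-maximal effect; viability measured 16 h after compound addition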
ELG1 MMS viab: confirmation of ELG1 repair inhibitors: viability with MMS; shares compounds with ELG1 DNA repair; Cell viability with MMS, ELG1-dependent DNA repair; Potency, µM (highest dose often 46.1 µM), inactives show at the top dose activity change, negative = viability loss, usual class: cytotoxic; actives 33% (n = 670); AID 624251;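 also: ELG1-luc HEK293T cells co-treated with 10 µM MMS; potency is read from the fitted curve at half-maximal effect; viability read 16 h after compound addition; nearly all actives have a fitted effect of over 60% in size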
ELG1 unstim viab: counter-screen for ELG1 repair inhibitors: unstimulated cell viability; shares compounds with ELG1 DNA repair; cell viability counter-screen, unstimulated, luminescence; Potency, µM (highest dose often 45.9 µM), for inactives: at the highest dose activity change, negative = loss of viability, actives largely listed as cytotoxic; actives 8% (n = 900);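 also: potency is read from the fitted curve at half-maximal effect; compound exposure lasted 16 hours before reading; nearly all actives have a fitted effect of over 55% in size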
FLuc enzyme: inhibits purified firefly luciferase, counter-screen for ELG1 hits; Potency, µM (highest dose often 57.5 µM), for the others: at the top dose activity, negative = inhibition, usual class: inhibitors; shares compounds with ELG1 DNA repair; AID 624253; purified firefly luciferase, luminescence counter-screen; actives 10% (n = 350); also: potency is read from the fitted curve at half-maximal effect
The depositor's hits bear a star; ? = inconclusive; . = no result given; [ ] = dose if it differs, or a comment. Unless noted, calls follow the shape of the dose curve; as a rule, active = well fitted curve in the direction sought with a large enough effect; inconclusive = small, poorly fitted or top-dose-only effect, or another doubt; inactive = no such curve, though single readings can be large; an effect the other way counts as inactive or inconclusive. Unless noted, % is scaled to controls: 0 for no effect and ±100 for the full control effect.

SMILES	DT40 TDP1 CPT	DT40 TDP1 no CPT	HT1080NT lethal	ELG1 DNA repair	IL-1B inflam inh	HT1080 IDH1KD tx	ELG1 Luc conf	ELG1 MMS Luc	ELG1 5FU viab	ELG1 MMS viab	ELG1 unstim viab	others
COc1ccccc1N(CC(=O)NCc1ccccc1)C(=O)CCC(=O)Nc1nccs1	-1%	-24%	15%	?	-11	7%	.	.	.	.	.
COc1ccc(-n2c(C)cc(/C=C3\SC(=S)N(Cc4ccco4)C3=O)c2C)cc1	?	?	1%	?	-5	12%	.	.	.	.	.
CC(C)CN(C(=O)C1CCCO1)c1c(N)n(CC(C)C)c(=O)[nH]c1=O (stereo not drawn)	-15%	0%	0%	4%	9	-15%	.	.	.	.	.
COc1ccc(NC(=O)c2sc3ncnc(N4CCN(c5ccccn5)CC4)c3c2C)cc1Cl	21µM*	5.8µM*	-10%	2.6µM*	?	1%	5.6µM*	13µM*	-7%	?	?	ELG1 FLuc counter=4%;FLuc enzyme=-3%
COc1ccc(OC)c(CNC(=O)c2nn(C)c3c2CS(=O)(=O)c2ccccc2-3)c1	4%	-19%	6%	3.3µM*	-2	11%	11µM*	25%	9%	-9%	?
CCOc1ccc(C(=O)O/N=C(\N)c2ccccn2)cc1	-9%	?	?	?	-9	-17%	.	.	.	.	.
O=C(C1=C[C@H](c2ccc(Br)cc2)C[C@H](OCc2ccc(CO)cc2)O1)N1CCN(Cc2ccc3c(c2)OCO3)CC1	?	?	-19%	9.2µM*	.	-23%	7.9µM*	?	?	-6%	?	ELG1 FLuc counter=?;FLuc enzyme=-9%
Cc1cc(C)cc(-n2ncc3c2CCCC3NC(=O)C2(C(N)=O)CC2)c1 (stereo not drawn)	?	?	?	-16%	25	?	.	.	.	.	.
CCOC(=O)N1CCN(C(=O)CSCC(=O)Nc2nc(-c3ccc(-c4ccccc4)cc3)cs2)CC1	3.3µM*	3.3µM*	?	10µM*	27	?	.	.	.	.	16µM*	ELG1 FLuc counter=-9%;FLuc enzyme=?
N#CCc1c(C#N)c(N)nc(N2CCN(c3ccc(F)cc3)CC2)c1C#N	?	?	-3%	?	-27	0%	.	.	.	.	.
Cc1cc(C(=O)N/N=C/c2ccc(N(C)C)cc2)c2ccccc2n1	2.9µM*	4.1µM*	3.7µM*	9%	36	3.3µM*	.	.	.	.	.
CCOC(=O)N1C(=O)NC(=O)C1c1ccc(OC)cc1 (stereo not drawn)	-2%	-4%	15%	.	-6	16%	.	.	.	.	.
CC1=C(C(N)=O)N2C(=O)[C@@H](NC(=O)Cc3ccccc3)C2SC1 (stereo partly drawn)	14%[9.04 µM]	7%[9.04 µM]	.	.	.	.	.	.	.	.	.
OC(CNc1nc(-c2cccnc2)nc2ccccc12)c1ccccc1 (stereo not drawn)	15µM*	23µM*	?	12µM*	-66*	?	11µM*	22µM*	0%	?	?	ELG1 FLuc counter=-9%;FLuc enzyme=-14%
COc1cccc(C(=O)/C=C/Nc2ccc(NC(C)=O)cc2)c1	-4%	-27%	-28%	?	-12	?	.	.	.	.	.
CCn1c(=O)n(CC)c2cc(S(=O)(=O)N3CCCCC3)c(C)cc21	-28%	?	2%[9.24 µM]	?	66	?	.	.	.	.	-15%	ELG1 FLuc counter=35%;FLuc enzyme=6%
COc1ccc(OC)c(Nc2nc(NCc3ccco3)nc(N)c2[N+](=O)[O-])c1	-6%	?	-3%	?	.	-2%	0.63µM*	-8%	?	-8%	-11%
CN(C(=O)c1ccc(OC2CCN(Cc3ccccn3)CC2)cc1)C1CCCCC1	?	-12%	-9%	5%	-7	-1%	.	.	.	.	.
O=C(Nc1ccc(N2CCCCC2)c(C(=O)O)c1)c1ccco1	-5%	7%	-6%	?	0	2%	.	.	.	.	.
COc1ccc(-c2cc(C(F)(F)F)n3ncc(C(=O)NCC4CCCO4)c3n2)cc1OC (stereo not drawn)	?	?	-3%	0.58µM*	-5	-3%	0.89µM*	13%	?	-3%	-3%	ELG1 FLuc counter=10%;FLuc enzyme=2%
COC(=O)c1ccccc1-n1cccc1C(=O)NP(=O)(N1CCOCC1)N1CCOCC1	14%	-1%	20%	4%	3	12%	.	.	.	.	.
COc1ccc(C(=O)Nc2nc(-c3ccccn3)cs2)cc1S(=O)(=O)N1CCOCC1	13µM*	5.2µM*	-22%	4.1µM*	78	?	13µM*	22µM*	-2%	28µM*	?
CSc1nc(C(=O)NCc2nc(-c3cccc(NC(=O)c4ccccn4)c3)oc2C)cs1	10%[9.04 µM]	?	.	.	.	.	.	.	.	.	.
